High-throughput results deposited in PubChem by National Center for Advancing Translational Sciences (NCATS).
An excerpt weighted towards active compounds, which were near 4.6% of everything screened.
USP2a inhib: qHTS Assay for Inhibitors of Ubiquitin-specific Protease USP2a; Ubiquitin carboxyl-terminal hydrolase 2 (Homo sapiens), O75604; USP2a enzymatic assay, qHTS inhibition; Potency, µM (doses to about 38.3 µM), for the others: at the highest dose activity change, negative = inhibition, actives largely listed as inhibitors; hit rate 0.1% among 60,000; note: nearly all actives have a fitted effect of over 60% in size
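USP2 core (20 nM final) was preincubated with compound for 30 min at RT in 20 mM Tris-HCl pH 8.0, 2 mM CaCl2, 2 mM beta-mercaptoethanol; Ub-PLA2 (20 nM) plus NBD C6-HPC (20 uM) then added, fluorescence read after 2.5 h.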
PK Bst: Pyruvate Kinase; purified pyruvate kinase, luminescence ATP production; ribose 5-phosphate activator present at AC10; Potency, µM; hit rate 1.2% among 51,000; AID 361, 2006; in the data active = potency below about 11 µM; inconclusive = mostly about 12 µM to 25 µM;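 the screen sought inhibitors and activators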;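 note: scaled between full activation by ribose 5 phosphate and full inhibition by luteolin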
15-hLO inh: qHTS Assay for Inhibitors of 15-hLO (15-human lipoxygenase). AID 887, 2007. hit rate 1.4% among 74,000. Potency, µM (highest dose often 57.1 µM), for the others: at the top dose activity change, negative = inhibition, hits mostly inhibitors. purified 15hLO-1, xylenol orange hydroperoxide absorbance. Polyunsaturated fatty acid lipoxygenase ALOX15 (Homo sapiens), P16050; note: % is set by controls: 0 for no effect and ±100 for the full control effect; nearly all actives have a fitted effect of over 55% in size
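Inhibition is scored from a chromogenic endpoint. After 15 min enzyme-compound contact, arachidonic acid (50 uM final) reacts 6 min with 40 nM 15hLO-1 at room temperature, then Fe-XO reagent is added for 30 min and absorbance ratio recorded.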
Tau fil binding: qHTS Assay for Tau Filament Binding; hit rate 2% among 71,000; Microtubule-associated protein tau (Homo sapiens), P10636; recombinant tau filaments, thioflavin S fluorescence, 15 h; filaments grown with octadecylsulfate alongside compound; Potency, µM (series often up to 57.1 µM), inactives show top-dose activity change, negative = inhibition;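 note: % is set by controls: 0 for no effect and ±100 for the full control effect; actives lower thioflavin S fluorescence by blocking filaments or displacing dye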
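ThS-based fibril read: tau 1 uM final, inducer ODS 30 uM final, 37 C for 15 h, ex 450/em 510 nm.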
GBA activity: Glucocerebrosidase | hit rate 1.1% among 48,000 | Lysosomal acid glucosylceramidase (Homo sapiens), P04062 | Potency, µM | purified enzyme, resorufin glucoside fluorescence (screen aimed at inhibitors), 20 min; in the data active = potency below about 15 µM; inconclusive = mostly about 16 µM to 33 µM;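 note: the screen sought inhibitors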
Target sequence (P04062 whole entry, looked up): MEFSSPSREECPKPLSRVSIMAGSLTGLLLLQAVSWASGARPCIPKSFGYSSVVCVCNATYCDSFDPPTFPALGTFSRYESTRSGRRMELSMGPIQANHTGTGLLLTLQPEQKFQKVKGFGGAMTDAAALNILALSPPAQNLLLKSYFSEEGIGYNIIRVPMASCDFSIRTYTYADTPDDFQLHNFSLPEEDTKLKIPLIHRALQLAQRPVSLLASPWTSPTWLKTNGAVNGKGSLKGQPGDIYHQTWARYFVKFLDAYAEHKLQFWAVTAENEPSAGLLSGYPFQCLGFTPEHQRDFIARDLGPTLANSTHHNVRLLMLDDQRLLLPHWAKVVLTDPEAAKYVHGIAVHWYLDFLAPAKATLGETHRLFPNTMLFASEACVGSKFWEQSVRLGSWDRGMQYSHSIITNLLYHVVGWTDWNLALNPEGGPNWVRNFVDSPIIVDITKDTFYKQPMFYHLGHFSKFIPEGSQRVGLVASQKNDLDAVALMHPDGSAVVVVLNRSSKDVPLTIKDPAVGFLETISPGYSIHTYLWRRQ
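Wild-type enzyme at 0.2 nM final in 50mM citric acid/KH2PO4, 10mM sodium taurocholate, 0.01% tween-20, pH 5.9, with resorufin beta-D-glucopyranoside at 30 uM final. Compounds titrated, 20 min at RT, red fluorescence read; AC50 from titration.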
Hsp90 Hop PPI: qHTS Assay for Disrupters of an Hsp90 Co-Chaperone Interaction | AlphaScreen TPR2A-His6 binding biotin-Hsp90 C-terminal peptide | Potency, µM (series often up to 57 µM), without a hit: at the highest dose activity change, negative = inhibition | hit rate 0.44% among 71,000 | AID 595, 2007; active = well fitted curve in either direction with a large enough effect; inconclusive = small, poorly fitted or top-dose-only effect, or another doubt; note: % is set by controls: 0 for no effect and ±100 for the full control effect
An asterisk follows results filed as active; [ ] = another dose, or the depositor's remark. Unless noted, calls come from the whole dose curve; as a rule, active = well fitted curve in the direction sought with a large enough effect; inconclusive = small, poorly fitted or top-dose-only effect, or another doubt; inactive = no such curve, though single readings can be large; an effect the other way counts as inactive or inconclusive. Potency is the fitted concentration of half-maximal effect.

For COc1ccccc1N1CCN(S(=O)(=O)c2ccccc2)CC1 the results were USP2a inhib -5%, PK Bst inconclusive, 15-hLO inh 3%, Tau fil binding -13%, GBA activity >77 and Hsp90 Hop PPI 0%.
For CCCC(=O)Nc1ccc(C(=O)Nc2nnc(COC)s2)cc1 the results were USP2a inhib -7%, PK Bst >57, 15-hLO inh -3%, Tau fil binding 1%, GBA activity 0.77* and Hsp90 Hop PPI -4%.
`O=C1CC(N2CCCc3ccccc32)C(=O)N1c1ccccc1` (stereo unspecified) gave USP2a inhib 7%, 15-hLO inh -3%, Tau fil binding 8% and Hsp90 Hop PPI -4%.
For Cc1cc(NC(c2cccnc2)c2ccc3cccnc3c2O)no1 (stereo unspecified) the results were USP2a inhib 6%, PK Bst >57, 15-hLO inh 112%, Tau fil binding -1%, GBA activity >77 and Hsp90 Hop PPI 4µM*.
CCOc1ccc(NC(=O)c2cccc3c2C(=O)N(Cc2cccnc2)C3)cc1 was read as USP2a inhib 36%, PK Bst 4.2*, 15-hLO inh -11%, Tau fil binding 5%, GBA activity >77 and Hsp90 Hop PPI 1%.
`COc1ccc(CCNc2oc(Cc3cccc4ccccc34)nc2C#N)cc1OC` gave USP2a inhib 12%, PK Bst 9.9*, 15-hLO inh -23%, Tau fil binding 74%, GBA activity >77 and Hsp90 Hop PPI inconclusive.
For Cc1nn(C)c(C)c1S(=O)(=O)NC1CCCc2ccccc21 (stereo unspecified) the results were USP2a inhib 7%, PK Bst >57, 15-hLO inh -3%, Tau fil binding 6%, GBA activity inconclusive and Hsp90 Hop PPI -8%.
Screening COCCNc1nc(-c2c(C)noc2C)nc2ccccc12 returned USP2a inhib inconclusive, 15-hLO inh 7%, Tau fil binding -2% and Hsp90 Hop PPI -1%.
CCOC(=O)Cn1c(=O)oc2cc(S(=O)(=O)N3CCCC(C(=O)OCC)C3)ccc21 (stereo unspecified) was read as 15-hLO inh 7%, Tau fil binding -9% and Hsp90 Hop PPI 0%.
`O=C(Nc1cccc(-c2nc3cccnc3s2)c1)c1ccco1` gave USP2a inhib 38%, PK Bst inconclusive, 15-hLO inh -3%, Tau fil binding 13%, GBA activity >77 and Hsp90 Hop PPI -3%.
CCOC(=O)c1cc2occc2n1CCCN1C(=O)c2ccccc2C1=O was read as USP2a inhib -6%, PK Bst >57, 15-hLO inh -19%, Tau fil binding 16µM*, GBA activity inconclusive and Hsp90 Hop PPI inconclusive.
For CCNc1nnc(-c2ccccc2OC)s1 the results were USP2a inhib -2%, 15-hLO inh 10%, Tau fil binding 13% and Hsp90 Hop PPI -2%.
`Cc1nc2c3cnn(-c4ccc(C)c(C)c4)c3ncn2n1` gave USP2a inhib 26%, 15-hLO inh -1%, Tau fil binding 5%, GBA activity >77 and Hsp90 Hop PPI -2%.
`CS(=O)(=O)NCCC1=CCCCC1` gave USP2a inhib -10%, PK Bst >57, 15-hLO inh 20µM*, Tau fil binding -12%, GBA activity >77 and Hsp90 Hop PPI -3%.
For COc1cc(NC(=O)C23CC4CC(C2)CC(n2nnc(C)n2)(C4)C3)c(OC)cc1Cl the results were USP2a inhib 3%, PK Bst >57, 15-hLO inh -2%, Tau fil binding 0%, GBA activity >77 and Hsp90 Hop PPI 0%.
`CC1=CC(C)(C)N2C(=O)C3(C(C#N)=C(N)Oc4cc(O)ccc43)c3cccc1c32` (stereo unspecified) gave USP2a inhib 6%, PK Bst >57, 15-hLO inh -21%, Tau fil binding 4µM*, GBA activity >77 and Hsp90 Hop PPI -9%.
Screening Fc1ccc(Nc2ccnc(-c3ccoc3)n2)cc1 returned USP2a inhib 156%, 15-hLO inh inconclusive, Tau fil binding 13µM* and Hsp90 Hop PPI -23%.
CC(=O)c1ccc(S(=O)(=O)NC(=O)NC2CCCCC2)cc1 was read as USP2a inhib 7%, 15-hLO inh -8%, Tau fil binding -4% and Hsp90 Hop PPI inconclusive.
`O=C(CSc1nnc(COc2cccc3cccnc23)o1)c1ccc(F)cc1` gave USP2a inhib 11%, PK Bst 10*, 15-hLO inh -7%, Tau fil binding 20%, GBA activity >77 and Hsp90 Hop PPI -7%.
Screening O=C(Nc1ccc(Cl)cc1)c1cc2nc(-c3ccco3)cc(C(F)(F)F)n2n1 returned USP2a inhib 27%, PK Bst >57, 15-hLO inh -8%, Tau fil binding -14%, GBA activity >77 and Hsp90 Hop PPI 1%.
For Clc1ccc(-c2nnc3sc(Cc4cccs4)nn23)c(Cl)c1 the results were PK Bst 9.5*.
Screening COc1nc(Nc2cccc(C)c2)nc(N2CCCCC2)n1 returned USP2a inhib -12%, PK Bst >57, 15-hLO inh 4µM*, Tau fil binding 7%, GBA activity >77 and Hsp90 Hop PPI 8%.
CC1=C(C(N)=O)C(c2ccco2)C(C(N)=O)=C(C)N1 was read as USP2a inhib -6%, 15-hLO inh -26%, Tau fil binding 22% and Hsp90 Hop PPI -4%.
For O=C(Nc1nnc(C2CCCCC2)s1)c1cccs1 the results were USP2a inhib -11%, PK Bst >57, 15-hLO inh 7%, Tau fil binding 50%, GBA activity >77 and Hsp90 Hop PPI -4%.
For COC(=O)c1ccc2c(c1)NC(=O)C(N1CCCC1)S2 (stereo unspecified) the results were USP2a inhib 6%, PK Bst >57, 15-hLO inh -7%, Tau fil binding 0%, GBA activity >77 and Hsp90 Hop PPI 0%.
For CCCCOc1ccc(-c2c(C#N)c(N)nc(SCC(N)=O)c2C#N)cc1 the results were USP2a inhib inconclusive, PK Bst >57, 15-hLO inh inconclusive, Tau fil binding inactive, GBA activity 8.8* and Hsp90 Hop PPI -8%.
For Cc1cc(C(=O)CN2C(=O)C3CC=CCC3C2=O)c(C)n1-c1ccccc1 (stereo unspecified) the results were USP2a inhib 23%, PK Bst 6*, 15-hLO inh -2%, Tau fil binding 4%, GBA activity >77 and Hsp90 Hop PPI -11%.
